The test system of this experiment is Trichoderma virens ATCC 9645. As to the kind of experiment: growth yield (OD600) with compound + IPBC relative to untreated control; higher = less growth inhibition. The note with it: compound concentration: 100 uM, IPBC concentration: 200 ng/ml. The gist of the method:
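For each 96-well plate, 100 μl aliquots were prepared with Trichoderma virens ATCC 9645 spores suspended at 15,000 spores ml^−1 in potato dextrose broth. The spores had been harvested from potato dextrose agar plates after 7 days. Library compounds were present at 100 μM final, some wells also receiving a biocide at 200 ng ml^−1, and plates were grown at 30 °C with OD600 read on a BioTek EL800 at 40 h and 72 h. Reported growth, relative to the control lacking both agents, is the mean of duplicate screens.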

Structures can show the parent of a compound that is named as a salt. ± gives the standard error. Screen size: about 1,300 compounds; about 130 (10%) showed an effect of 50% or more. The sample holds strong results, similar compounds and a random draw of the others, so the mix is not that of the screen.

For the compound `COc1cc(NS(=O)(=O)c2ccc(N)cc2)nc(OC)n1` [Sulfadimethoxine] + CCCCNC(=O)OCC#CI [3-iodo-2-propynyl butylcarbamate (IPBC)], the growth yield (40 h) is 116.3 ± 0.95% and the growth yield (72 h) amounted to 114 ± 1.6%.
For `C[C@]12CC[C@H]3[C@@H](CCC4=CC(=O)CC[C@@H]43)[C@@H]1CC[C@@H]2O` [Nandrolone] + CCCCNC(=O)OCC#CI [3-iodo-2-propynyl butylcarbamate (IPBC)] the same measures were 61.2 ± 3.3% and 83.7 ± 4.8%.
For `COc1cccc(OC)c1C(=O)N[C@@H]1C(=O)N2[C@@H]1SC(C)(C)[C@@H]2C(=O)O` [Methicillin sodium] + CCCCNC(=O)OCC#CI [3-iodo-2-propynyl butylcarbamate (IPBC)] the same measures were 89.3% and 90.7 ± 2%.
Consider `CC(=O)Oc1ccccc1C(=O)O` [Acetylsalicylic acid] + CCCCNC(=O)OCC#CI [3-iodo-2-propynyl butylcarbamate (IPBC)], for which the growth yield (40 h) came out at 107 ± 4.9% and the growth yield (72 h) was 104 ± 5.5%.
The like results for `COc1ccc(C(=O)c2ccccc2)c(O)c1` [Oxybenzone] + CCCCNC(=O)OCC#CI [3-iodo-2-propynyl butylcarbamate (IPBC)] were, in that order, 45.3 ± 4.9% and 71.1 ± 6.1%.
For `COc1ccc(C(=O)c2ccccc2O)c(O)c1` [Dioxybenzone] + CCCCNC(=O)OCC#CI [3-iodo-2-propynyl butylcarbamate (IPBC)] the same measures were 23.67 ± 0.16% and 48.35 ± 0.1%.
The like results for `Nc1ccc(C(=O)O)c(O)c1` [4-aminosalicylic acid] + CCCCNC(=O)OCC#CI [3-iodo-2-propynyl butylcarbamate (IPBC)] were, in that order, 87.36 ± 0.32% and 94.18 ± 0.42%.
Take `COc1ccc(C(=O)CC(=O)c2ccc(C(C)(C)C)cc2)cc1` [Avobenzone] + CCCCNC(=O)OCC#CI [3-iodo-2-propynyl butylcarbamate (IPBC)]: the growth yield (40 h) turned out to be 67.83 ± 0.16% and the growth yield (72 h) amounted to 71.84 ± 0.1%.
The like results for `COc1ccccc1O` [Guaiacol] + CCCCNC(=O)OCC#CI [3-iodo-2-propynyl butylcarbamate (IPBC)] were, in that order, 94.7 ± 1.6% and 98 ± 1.5%.
Regarding `CC(N)C12CC3CC(CC(C3)C1)C2` (stereo not given) [Rimantadine Hydrochloride] + CCCCNC(=O)OCC#CI [3-iodo-2-propynyl butylcarbamate (IPBC)], the growth yield reads like this: (40 h) 82.76 ± 0.16%; (72 h) 89.04 ± 0.1%.
The like results for `C=C1CC[C@@]2(O)[C@H]3Cc4ccc(O)c5c4[C@@]2(CCN3CC2CC2)[C@H]1O5` [Nalmefene hydrochloride] + CCCCNC(=O)OCC#CI [3-iodo-2-propynyl butylcarbamate (IPBC)] were, in that order, 104 ± 15% and 103 ± 8.3%.
On to `C[C@H](Cc1cc2c(c(C(N)=O)c1)N(CCCO)CC2)NCCOc1ccccc1OCC(F)(F)F` [Silodosin] + CCCCNC(=O)OCC#CI [3-iodo-2-propynyl butylcarbamate (IPBC)], for which the growth yield is, setting by setting: (40 h) 87 ± 1.3%; (72 h) 92.6 ± 0.94%.
The like results for `CC[C@]12CCCN3CCc4c(n(c5ccccc45)[C@@](O)(C(=O)OC)C1)[C@@H]32` [Vincamine] + CCCCNC(=O)OCC#CI [3-iodo-2-propynyl butylcarbamate (IPBC)] were, in that order, 86.2 ± 1.4% and 91 ± 1.7%.
The like results for `O=C(O)c1cc(-c2ccc(F)cc2F)ccc1O` [Diflunisal] + CCCCNC(=O)OCC#CI [3-iodo-2-propynyl butylcarbamate (IPBC)] were, in that order, 57.8 ± 1.6% and 80.65 ± 0.32%.
For `CN(C)[C@@H]1C(O)=C(C(N)=O)C(=O)[C@@]2(O)C(O)=C3C(=O)c4c(O)ccc(Cl)c4[C@@](C)(O)[C@H]3C[C@@H]12` [Chlortetracycline hydrochloride] + CCCCNC(=O)OCC#CI [3-iodo-2-propynyl butylcarbamate (IPBC)] the same measures were 77.2 ± 0.64% and 84.3 ± 2.1%.
Consider `C[N+]1(C)CCOC(O)(c2ccc(-c3ccc(C4(O)C[N+](C)(C)CCO4)cc3)cc2)C1` (stereo not given) [Hemicholinium bromide] + CCCCNC(=O)OCC#CI [3-iodo-2-propynyl butylcarbamate (IPBC)], for which the growth yield by setting is: (40 h) 19.1 ± 0.64%; (72 h) 69.4 ± 1.5%.
As for `CC(=O)S[C@@H]1CC2=CC(=O)CC[C@]2(C)[C@H]2CC[C@@]3(C)[C@@H](CC[C@@]34CCC(=O)O4)[C@H]12` [Spironolactone] + CCCCNC(=O)OCC#CI [3-iodo-2-propynyl butylcarbamate (IPBC)], the growth yield is 85.3 ± 9.1% (40 h) and 91.1 ± 7% (72 h).
Consider `CN(C)CCc1c[nH]c2ccc(C[C@H]3COC(=O)N3)cc12` [Zolmitriptan] + CCCCNC(=O)OCC#CI [3-iodo-2-propynyl butylcarbamate (IPBC)], for which the growth yield (40 h) came to 93.2 ± 4% and the growth yield (72 h) worked out at 96.3 ± 4%.
Regarding `C=C(C)[C@@H]1[C@H]2OC(=O)[C@@H]1[C@]1(O)C[C@H]3O[C@]34C(=O)O[C@H]2[C@]14C` [Picrotoxinin] + CCCCNC(=O)OCC#CI [3-iodo-2-propynyl butylcarbamate (IPBC)], the growth yield runs as follows: (40 h) 96.3 ± 11%; (72 h) 97.1 ± 8.2%.
In the case of `CCOC(=O)N1CCC(=C2c3ccc(Cl)cc3CCc3cccnc32)CC1` [Loratadine] + CCCCNC(=O)OCC#CI [3-iodo-2-propynyl butylcarbamate (IPBC)], the growth yield (40 h) was 17.3 ± 4% and the growth yield (72 h) came to 58.7 ± 2.5%.
The like results for `Clc1ccc2c(c1)CCc1cccnc1C2=C1CCNCC1` [Desloratadine] + CCCCNC(=O)OCC#CI [3-iodo-2-propynyl butylcarbamate (IPBC)] were, in that order, 56.2 ± 0.64% and 89.7 ± 1.4%.
On to `CN1CCC(=C2c3ccccc3CCc3cccnc32)CC1` [Azatadine maleate] + CCCCNC(=O)OCC#CI [3-iodo-2-propynyl butylcarbamate (IPBC)], for which the growth yield runs as follows: (40 h) 99.6 ± 2.4%; (72 h) 97.43 ± 0.94%.
For `Nc1nc(=O)n([C@@H]2CS[C@H](CO)O2)cc1F` [(-)-Emtricitabine] + CCCCNC(=O)OCC#CI [3-iodo-2-propynyl butylcarbamate (IPBC)], the growth yield by setting is: (40 h) 81.33 ± 0.64%; (72 h) 87.5 ± 1.1%.
Turning to `CC(=O)[C@@]1(O)CC[C@H]2[C@@H]3C[C@H](C)C4=CC(=O)C=C[C@]4(C)[C@@]3(F)[C@@H](O)C[C@@]21C` [Fluorometholone] + CCCCNC(=O)OCC#CI [3-iodo-2-propynyl butylcarbamate (IPBC)], the growth yield is 91.3 ± 9.1% (40 h) and 88.7 ± 5% (72 h).
The like results for `CC(=O)NS(=O)(=O)c1ccc(N)cc1` [Sulfacetamide sodic hydrate] + CCCCNC(=O)OCC#CI [3-iodo-2-propynyl butylcarbamate (IPBC)] were, in that order, 91.5 ± 1.3% and 93.7 ± 0.94%.
For `Cc1noc(NS(=O)(=O)c2ccc(N)cc2)c1C` [Sulfisoxazole] + CCCCNC(=O)OCC#CI [3-iodo-2-propynyl butylcarbamate (IPBC)] the same measures were 77.7 ± 2.7% and 91.1 ± 1.4%.
For `Cc1cc(C)nc(NS(=O)(=O)c2ccc(N)cc2)n1` [Sulfamethazine sodium salt] + CCCCNC(=O)OCC#CI [3-iodo-2-propynyl butylcarbamate (IPBC)] the same measures were 100 ± 14% and 98.5 ± 9.1%.
Take `Cc1cc(NS(=O)(=O)c2ccc(N)cc2)no1` [Sulfamethoxazole] + CCCCNC(=O)OCC#CI [3-iodo-2-propynyl butylcarbamate (IPBC)]: the growth yield is, setting by setting: (40 h) 45.6 ± 1.1%; (72 h) 80 ± 1.6%.
For `CC1CS(=O)(=O)CCN1/N=C/c1ccc([N+](=O)[O-])o1` (stereo not given) [Nifurtimox] + CCCCNC(=O)OCC#CI [3-iodo-2-propynyl butylcarbamate (IPBC)] the same measures were 91.5 ± 12% and 91.9 ± 6.9%.
For `C[C@H](CS)C(=O)N1CCC[C@H]1C(=O)O` [Captopril] + CCCCNC(=O)OCC#CI [3-iodo-2-propynyl butylcarbamate (IPBC)] the same measures were 90.1 ± 1.1% and 90.1 ± 1.1%.
`C1CCC(C(CC2CCCCN2)C2CCCCC2)CC1` (stereo not given) [Perhexiline maleate] + CCCCNC(=O)OCC#CI [3-iodo-2-propynyl butylcarbamate (IPBC)]: the growth yield reads like this: (40 h) 40.981 ± 7.1e-15%; (72 h) 85.27 ± 0.32%.
The like results for `CN1C(C(=O)Nc2ccccn2)=C(O)c2sccc2S1(=O)=O` [Tenoxicam] + CCCCNC(=O)OCC#CI [3-iodo-2-propynyl butylcarbamate (IPBC)] were, in that order, 83.1 ± 2.1% and 94.08 ± 0.1%.
The like results for `CCCCC1(COC(=O)CCC(=O)O)C(=O)N(c2ccccc2)N(c2ccccc2)C1=O` [Suxibuzone] + CCCCNC(=O)OCC#CI [3-iodo-2-propynyl butylcarbamate (IPBC)] were, in that order, 89.4 ± 2.7% and 92.71 ± 0.84%.
In the case of `Cc1cccc(C)c1NC(=O)C1CCCCN1C` (stereo not given) [Mepivacaine hydrochloride] + CCCCNC(=O)OCC#CI [3-iodo-2-propynyl butylcarbamate (IPBC)], the growth yield by setting is: (40 h) 91.3 ± 3.3%; (72 h) 96.3 ± 4%.
For `CCCCC[C@H](O)/C=C/[C@@H]1[C@@H](C/C=C\CCCC(=O)O)[C@@H](O)C[C@H]1O` [Dinoprost trometamol] + CCCCNC(=O)OCC#CI [3-iodo-2-propynyl butylcarbamate (IPBC)] the same measures were 83.1 ± 1.1% and 94.08 ± 0.52%.
For `CCOc1ccc2nc(S(N)(=O)=O)sc2c1` [Ethoxzolamide] + CCCCNC(=O)OCC#CI [3-iodo-2-propynyl butylcarbamate (IPBC)] the same measures were 90.2% and 92.2 ± 3.9%.
For `Nc1nc2ccc(OC(F)(F)F)cc2s1` [Riluzole hydrochloride] + CCCCNC(=O)OCC#CI [3-iodo-2-propynyl butylcarbamate (IPBC)] the same measures were 27.3 ± 2.2% and 49.3 ± 1.9%.
For the compound `CC(C(=O)O)c1ccc(N2Cc3ccccc3C2=O)cc1` (stereo not given) [Indoprofen] + CCCCNC(=O)OCC#CI [3-iodo-2-propynyl butylcarbamate (IPBC)], the growth yield (40 h) is 88.8 ± 11% and the growth yield (72 h) was 91.2 ± 7.3%.
The like results for `Cc1ccc(C(=O)c2ccc(CC(=O)O)n2C)cc1` [Tolmetin sodium salt dihydrate] + CCCCNC(=O)OCC#CI [3-iodo-2-propynyl butylcarbamate (IPBC)] were, in that order, 77.8 ± 4.8% and 83.9 ± 2.3%.
For `C[C@]12CC[C@H](O)C[C@H]1CC[C@@H]1[C@@H]2CC[C@]2(C)[C@@H](C3=CC(=O)OC3)CC[C@]12O` [Digitoxigenin] + CCCCNC(=O)OCC#CI [3-iodo-2-propynyl butylcarbamate (IPBC)] the same measures were 79.58 ± 0.48% and 87.36 ± 0.52%.

The record behind these values is the supplement of paper PMC8007513.
